From PubChem BioAssay (Tox21)
Records with an inconclusive call do not appear. Entries that show only a call come without a potency. The source made the active and inactive calls. Unless noted, calls follow the shape of the dose curve; as a rule, active = well fitted curve in the direction sought with a large enough effect in the repeat runs; inconclusive = weak or mixed curves; inactive = no such curve, though single readings can be large; an effect the other way counts as inactive or inconclusive.

Experiments:
[1] = qHTS assay to identify small molecule antagonists of the estrogen related receptor (ERR) signaling pathway from Tox21 library - cell viability counter screen (AID 1224834); also: nearly all actives have a fitted effect of over 30% in size
Procedure, shortened: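 CellTiter-Fluor fluorescence, read after 30 min at 37 C, measures viability of ERR cells. Cells plated at 2,000/well and incubated 6 h before pin-tool compound addition, then exposed 17.5 hours at 37 C.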

[2] = target: Luciferin 4-monooxygenase (Photinus pyralis) (UniProt P08659); experiment: qHTS assay to identify small molecule inhibitors of firefly luciferase (AID 1224835); also: nearly all actives have a fitted effect of over 25% in size; also: potency is read from the fitted curve at half-maximal effect
Luciferin 4-monooxygenase (Photinus pyralis), sequence (P08659 whole entry, looked up): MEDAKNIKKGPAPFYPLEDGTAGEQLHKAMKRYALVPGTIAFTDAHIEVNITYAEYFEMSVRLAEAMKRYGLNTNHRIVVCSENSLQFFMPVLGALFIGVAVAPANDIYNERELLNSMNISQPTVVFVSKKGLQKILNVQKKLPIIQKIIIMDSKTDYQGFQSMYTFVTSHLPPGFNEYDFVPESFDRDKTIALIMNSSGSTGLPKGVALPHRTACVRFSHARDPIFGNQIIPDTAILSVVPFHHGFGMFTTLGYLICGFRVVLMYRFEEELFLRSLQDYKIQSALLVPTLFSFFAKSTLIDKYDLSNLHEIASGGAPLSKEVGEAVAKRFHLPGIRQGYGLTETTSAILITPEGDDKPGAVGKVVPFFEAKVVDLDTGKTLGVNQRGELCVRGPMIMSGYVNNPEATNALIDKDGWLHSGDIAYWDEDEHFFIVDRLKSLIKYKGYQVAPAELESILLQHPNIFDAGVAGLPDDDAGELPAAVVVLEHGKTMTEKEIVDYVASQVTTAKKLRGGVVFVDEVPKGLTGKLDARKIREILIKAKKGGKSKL
Procedure, shortened: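 Inhibition of purified Photinus luciferase is measured by luminescence. Substrate levels (D-luciferin, ATP) sit at their KM values. Each compound is tested in a concentration series.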

[3] = qHTS assay to identify small molecule agonists of the constitutive androstane receptor (CAR) signaling pathway - cell viability counter screen (AID 1224836); also: series mostly up to about 92 µM; nearly all actives have a fitted effect of over 45% in size
Procedure, shortened: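 Fluorescence from CellTiter-Fluor indicates live cells after 23 h exposure. The human hepatoma line expresses hCAR and a CYP2B6-2.2kb reporter. Incubation medium contains 0.75 uM PK11195 (final).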

[4] = qHTS assay to identify small molecule antagonists of the constitutive androstane receptor (CAR) signaling pathway - cell viability counter screen (AID 1224837); also: series mostly up to about 92 µM; nearly all actives have a fitted effect of over 45% in size
Procedure, shortened: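 Cytotoxicity counter-screen: CellTiter-Fluor fluorescence after 23 h compound exposure (15-point qHTS) in double-stable HepG2-CYP2B6-hCAR cells, with 50 nM CITCO added.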

[5] = target: Nuclear receptor subfamily 1 group I member 3 (Homo sapiens) (UniProt Q14994); experiment: qHTS assay to identify small molecule antagonists of the constitutive androstane receptor (CAR) signaling pathway (AID 1224838);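 also: HepG2 cells stably expressing hCAR with CYP2B6 luciferase reporter stimulated by CITCO; nearly all actives have a fitted effect of over 40% in size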
Nuclear receptor subfamily 1 group I member 3 (Homo sapiens), sequence (Q14994 whole entry, looked up): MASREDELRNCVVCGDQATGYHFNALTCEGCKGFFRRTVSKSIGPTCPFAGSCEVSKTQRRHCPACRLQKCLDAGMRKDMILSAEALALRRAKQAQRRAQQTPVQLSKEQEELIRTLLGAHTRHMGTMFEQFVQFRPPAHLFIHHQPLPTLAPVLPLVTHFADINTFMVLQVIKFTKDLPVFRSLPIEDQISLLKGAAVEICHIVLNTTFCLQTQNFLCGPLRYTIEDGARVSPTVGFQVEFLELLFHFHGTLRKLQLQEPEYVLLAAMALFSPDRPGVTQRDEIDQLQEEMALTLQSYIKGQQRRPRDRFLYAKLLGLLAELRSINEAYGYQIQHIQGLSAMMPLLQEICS
Procedure, shortened: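 Antagonism measured as luciferase signal (ONE-Glo, 30 min, room temperature) in CAR-stimulated cells: HepG2-CYP2B6-hCAR double-stable line exposed 24 hr at 37 C to compound in a 15-point series plus 50 nM CITCO.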

[6] = qHTS assay to identify small molecule antagonists of the estrogen related receptor signaling pathway with the pleiotropic PPARgamma coactivator (PGC) from Tox21 10K library - cell viability counter screen (AID 1224840; active = well fitted cell-killing curve with a large enough effect in the repeat runs, not every such curve was filed as active; also: nearly all actives have a fitted effect of over 40% in size)
Procedure, shortened: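 Counter-screen for cytotoxicity: after 17.5 h compound exposure at 37 C, CellTiter-Fluor reagent added to PGC/ERR cells for 30 min and fluorescence read. Cells were seeded at 2,000 per well 6 h before dosing.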

[7] = qHTS assay to identify small molecule antagonists of the estrogen related receptor signaling pathway with the pleiotropic PPARgamma coactivator (PGC) from Tox21 10K library (AID 1224841; call rule not given here; also: series mostly up to about 92 µM; actives are mostly falling curves and most rising ones were filed inactive; nearly all actives have a fitted effect of over 50% in size)
Procedure, shortened: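 Luminescence (One-Glo, 30 min at room temperature) after 18 h compound treatment at 37 C of PGC/ERR reporter cells plated at 2,000 cells/well and settled 6 h beforehand.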

[8] = qHTS assay to identify small molecule agonists of the estrogen related receptor signaling pathway with the pleiotropic PPARgamma coactivator (PGC) from Tox21 10K library (AID 1224842); also: nearly all actives have a fitted effect of over 15% in size
Procedure, shortened: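 Luminescence from One-Glo (30 min, room temperature) measured after PGC/ERR cells had 18 h at 37 C with pinned compound (23 nL in DMSO). Cells had been seeded at 2,000 per well and pre-incubated 6 h.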

Compound | Potency [1] | Potency [2] | Potency [3] | Potency [4] | Potency [5] | Potency [6] | Potency [7] | Potency [8]
CCc1ccc(C(=O)C(C)CN2CCCCC2)cc1 (stereo unspecified) | inactive | inactive | inactive | inactive | inactive | inactive | – | –
O=C(OC1C[C@H]2CC[C@@H](C1)[N+]21CCCC1)C(O)(c1ccccc1)c1ccccc1 (stereo partly specified) | inactive | inactive | inactive | inactive | inactive | inactive | – | –
Oc1ccc(Oc2ccccc2)cc1 | inactive | inactive | inactive | inactive | inactive | inactive | – | –
CC(C)(C(=O)O)c1ccc(C(O)CCCN2CCC(C(O)(c3ccccc3)c3ccccc3)CC2)cc1 (stereo unspecified) | inactive | inactive | inactive | inactive | inactive | inactive | – | –
C/C(=C\C(C)CC(C)CC(C)C)C1CC(=O)OC1=O (stereo unspecified) | inactive | 89.4 µM (active) | inactive | inactive | – | inactive | – | –
CC/C=C/CCO | inactive | inactive | inactive | inactive | – | inactive | inactive | inactive
CC(Cc1ccccc1)(NC(=O)CN)c1ccccc1 (stereo unspecified) | inactive | inactive | inactive | inactive | – | inactive | – | –
